From the supplement of paper PMC10011410 come the findings set out here.

± gives the standard deviation of the averaged measurements.

The test system of this assay is AmpC beta-lactamase (E. coli). The experiment in a line: AmpC inhibition relative to DMSO; higher = more inhibition. Here is the method: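 Aggregation counter-screen: inhibition of E. coli AmpC beta-lactamase (5 nM, nitrocefin substrate, 50 mM sodium phosphate pH 7.0, RT, 5 min) by KAT inhibitors at 4, 11, 33 and 100 uM, with or without 0.01% Triton X-100. Percent inhibition is relative to DMSO controls. Four technical replicates.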

Setting [1] is: 4 µM, detergent: 0.01% Triton X-100.
The mark [2] stands for this setting: 11 µM, detergent: 0.01% Triton X-100.
[3] abbreviates: 33 µM, detergent: 0.01% Triton X-100.
Setting [4] is: 100 µM, detergent: 0.01% Triton X-100.
Where [5] appears, read: 100 µM, detergent: no detergent.

Take `Cc1cc2c(C(C)C)c(O)c(O)c(C=O)c2c(O)c1-c1c(C)cc2c(C(C)C)c(O)c(O)c(C=O)c2c1O`: the AmpC inhibition is, setting by setting: under setting [1], -0.343 ± 1.1%; (4 µM, detergent: no detergent) 0.793 ± 12%; under setting [2], 4.76 ± 2.2%; (11 µM, detergent: no detergent) -3.81 ± 3.7%; under setting [3], -3 ± 5.7%; (33 µM, detergent: no detergent) -7.04 ± 18%. For the same compound, the AmpC inhibition under setting [4] was 6.4 ± 5.5% and the AmpC inhibition under setting [5] was found to be 32.1 ± 2.7%.

In the case of `O=C(/C(C(N1CC2=CC=CC=C2)=O)=C/C3=C(C)C=C(O)C=C3C)N(CC4=CC=CC=C4)C1=O`, the AmpC inhibition is, setting by setting: under setting [1], 4.49 ± 6.9%; (4 µM, detergent: no detergent) 2.08 ± 1.8%; under setting [2], 3.45 ± 13%; (11 µM, detergent: no detergent) 29.6 ± 8.8%; under setting [3], 10.9 ± 3.2%; (33 µM, detergent: no detergent) 65.9 ± 6.2%. The AmpC inhibition was determined as 14.8 ± 0.9% under setting [4] and 84.9 ± 8.3% under setting [5].

Turning to `CC(=O)c1c(O)c(C)c(O)c(Cc2c(O)c3c(c(C(=O)C=Cc4ccccc4)c2O)OC(C)(C)C=C3)c1O`, the AmpC inhibition under setting [1] was 0.746 ± 2.2%; the AmpC inhibition (4 µM, detergent: no detergent) stood at 3.59 ± 4.4%; the AmpC inhibition under setting [2] stood at 5.76 ± 7.3%; the AmpC inhibition (11 µM, detergent: no detergent) is 41 ± 3.5%; the AmpC inhibition under setting [3] is -0.691 ± 4%; the AmpC inhibition (33 µM, detergent: no detergent) was found to be 73.8 ± 1.6%. For the same compound, the AmpC inhibition runs as follows: under setting [4], 7.83 ± 5.4%; under setting [5], 82.1 ± 1.2%.
